Data published in paper doi:10.1101/2024.03.05.583629.

Molecular target: pT7_6His-AlfaTag-HOXD13 (human, UniProt P35453 263-343)
Assay: PADIT-seq
Settings: dsDNA, one strand shown

Sequence of pT7_6His-AlfaTag-HOXD13 (P35453 263-343): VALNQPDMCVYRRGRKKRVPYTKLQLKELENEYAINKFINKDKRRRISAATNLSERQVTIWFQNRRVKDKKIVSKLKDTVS

Row | Sequence | binding signal [log2FC]
1 | CTCGAGGATATCAAGATCTGGCCTCGGCCGGTTAAAAGGAACCTCTAGCTAGCCGACTCACTATAGGGATAATCGCCCTGAGCAAAGACC | 0.716 ± 0.0773
2 | CTCGAGGATATCAAGATCTGGCCTCGGCCTTTTAGTCGGAACCTCTAGCTAGCCGACTCACTATAGGGATAATCGCCCTGAGCAAAGACC | -0.369 ± 0.0988
3 | CTCGAGGATATCAAGATCTGGCCTCGGCATTTTACCCGGAACCTCTAGCTAGCCGACTCACTATAGGGATAATCGCCCTGAGCAAAGACC | -0.0737 ± 0.0918
4 | CTCGAGGATATCAAGATCTGGCCTCGGCGCGTGGCCAGGAACCTCTAGCTAGCCGACTCACTATAGGGATAATCGCCCTGAGCAAAGACC | -1.04 ± 0.128
5 | CTCGAGGATATCAAGATCTGGCCTCGGCATTTTACACGGAACCTCTAGCTAGCCGACTCACTATAGGGATAATCGCCCTGAGCAAAGACC | 2.19 ± 0.0742
6 | CTCGAGGATATCAAGATCTGGCCTCGGCGTTTTACTGGGAACCTCTAGCTAGCCGACTCACTATAGGGATAATCGCCCTGAGCAAAGACC | 2.76 ± 0.0911
7 | CTCGAGGATATCAAGATCTGGCCTCGGCCTTTTAACTGGAACCTCTAGCTAGCCGACTCACTATAGGGATAATCGCCCTGAGCAAAGACC | 1.7 ± 0.0719
8 | CTCGAGGATATCAAGATCTGGCCTCGGCTTTTTATTGGGAACCTCTAGCTAGCCGACTCACTATAGGGATAATCGCCCTGAGCAAAGACC | 3.26 ± 0.0862
9 | CTCGAGGATATCAAGATCTGGCCTCGGCGTTTTAACTGGAACCTCTAGCTAGCCGACTCACTATAGGGATAATCGCCCTGAGCAAAGACC | 1.39 ± 0.0832
10 | CTCGAGGATATCAAGATCTGGCCTCGGCATTTTACGAGGAACCTCTAGCTAGCCGACTCACTATAGGGATAATCGCCCTGAGCAAAGACC | 3.41 ± 0.0937
11 | CTCGAGGATATCAAGATCTGGCCTCGGCCCAATAAAAGGAACCTCTAGCTAGCCGACTCACTATAGGGATAATCGCCCTGAGCAAAGACC | 2.95 ± 0.095
12 | CTCGAGGATATCAAGATCTGGCCTCGGCCGCCCATATGGAACCTCTAGCTAGCCGACTCACTATAGGGATAATCGCCCTGAGCAAAGACC | -0.841 ± 0.12
13 | CTCGAGGATATCAAGATCTGGCCTCGGCCTTTTATTTGGAACCTCTAGCTAGCCGACTCACTATAGGGATAATCGCCCTGAGCAAAGACC | 2.69 ± 0.0648
14 | CTCGAGGATATCAAGATCTGGCCTCGGCCAAATAAAAGGAACCTCTAGCTAGCCGACTCACTATAGGGATAATCGCCCTGAGCAAAGACC | 2.65 ± 0.0828
15 | CTCGAGGATATCAAGATCTGGCCTCGGCGATGTAAAAGGAACCTCTAGCTAGCCGACTCACTATAGGGATAATCGCCCTGAGCAAAGACC | 0.79 ± 0.0749
16 | CTCGAGGATATCAAGATCTGGCCTCGGCGCCATAAAAGGAACCTCTAGCTAGCCGACTCACTATAGGGATAATCGCCCTGAGCAAAGACC | 2.57 ± 0.0659
17 | CTCGAGGATATCAAGATCTGGCCTCGGCCTTTTAACAGGAACCTCTAGCTAGCCGACTCACTATAGGGATAATCGCCCTGAGCAAAGACC | 1.89 ± 0.0877
18 | CTCGAGGATATCAAGATCTGGCCTCGGCCGCACGCGCGGAACCTCTAGCTAGCCGACTCACTATAGGGATAATCGCCCTGAGCAAAGACC | -0.992 ± 0.148
19 | CTCGAGGATATCAAGATCTGGCCTCGGCAATTTAAAAGGAACCTCTAGCTAGCCGACTCACTATAGGGATAATCGCCCTGAGCAAAGACC | 2.32 ± 0.0729
20 | CTCGAGGATATCAAGATCTGGCCTCGGCATTTTAAATGGAACCTCTAGCTAGCCGACTCACTATAGGGATAATCGCCCTGAGCAAAGACC | 1.82 ± 0.0848
21 | CTCGAGGATATCAAGATCTGGCCTCGGCGTTTTAAGGGGAACCTCTAGCTAGCCGACTCACTATAGGGATAATCGCCCTGAGCAAAGACC | 1.67 ± 0.0925
22 | CTCGAGGATATCAAGATCTGGCCTCGGCCTCGTAAAAGGAACCTCTAGCTAGCCGACTCACTATAGGGATAATCGCCCTGAGCAAAGACC | 3.09 ± 0.0876
23 | CTCGAGGATATCAAGATCTGGCCTCGGCATTTTAGCAGGAACCTCTAGCTAGCCGACTCACTATAGGGATAATCGCCCTGAGCAAAGACC | 0.721 ± 0.101
24 | CTCGAGGATATCAAGATCTGGCCTCGGCCGCCCAAATGGAACCTCTAGCTAGCCGACTCACTATAGGGATAATCGCCCTGAGCAAAGACC | -0.854 ± 0.128
25 | CTCGAGGATATCAAGATCTGGCCTCGGCGCTGTAAAAGGAACCTCTAGCTAGCCGACTCACTATAGGGATAATCGCCCTGAGCAAAGACC | 2.11 ± 0.0786
26 | CTCGAGGATATCAAGATCTGGCCTCGGCTTTTTATGAGGAACCTCTAGCTAGCCGACTCACTATAGGGATAATCGCCCTGAGCAAAGACC | 3.46 ± 0.0792
27 | CTCGAGGATATCAAGATCTGGCCTCGGCCGTGTAAAAGGAACCTCTAGCTAGCCGACTCACTATAGGGATAATCGCCCTGAGCAAAGACC | 1.58 ± 0.0857
28 | CTCGAGGATATCAAGATCTGGCCTCGGCCACTTAAAAGGAACCTCTAGCTAGCCGACTCACTATAGGGATAATCGCCCTGAGCAAAGACC | 1.17 ± 0.0931
